Reference: PubChem BioAssay (NCI)
Compounds without any hit were thinned out: in the full panel of roughly 83,000, 20% have a hit.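 Each cell line was grown in a 96-well plate and treated with one concentration of compound for 48 hours. Values below 10 were considered active.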 Activity calls are given as the source filed them.

Columns and labels:
Assay in all cases: NCI-60 one-dose screen, 48 h (100 = growth as untreated, 0 = no growth, -100 = all killed)
Conditions in all cases: 10 µM unless noted
MOLT-4 leukemia = test system: MOLT-4 leukemia
SR leukemia = test system: SR leukemia
RPMI-8226 leukemia = test system: RPMI-8226 leukemia
OVCAR-8 ovarian = test system: OVCAR-8 ovarian
OVCAR-5 ovarian = test system: OVCAR-5 ovarian
OVCAR-4 ovarian = test system: OVCAR-4 ovarian
SK-OV-3 ovarian = test system: SK-OV-3 ovarian
IGROV1 ovarian = test system: IGROV1 ovarian
OVCAR-3 ovarian = test system: OVCAR-3 ovarian
HS 578T breast = test system: HS 578T breast
T-47D breast = test system: T-47D breast
BT-549 breast = test system: BT-549 breast
MDA-MB-435 melanoma = test system: MDA-MB-435 melanoma
SW-620 colon = test system: SW-620 colon
MCF7 breast = test system: MCF7 breast
HCT-116 colon = test system: HCT-116 colon
HCC-2998 colon = test system: HCC-2998 colon
KM12 colon = test system: KM12 colon
NCI/ADR-RES ovarian = test system: NCI/ADR-RES ovarian

Measured: growth

O=[N+]([O-])c1cc([N+](=O)[O-])c(Nn2c3ccccc3c3ccccc32)c([N+](=O)[O-])c1
inactive: OVCAR-5 ovarian 29.4% | IGROV1 ovarian 22.8% | OVCAR-3 ovarian 12.4% | SW-620 colon 11.1%
active: MOLT-4 leukemia 0.889% | SR leukemia 1.48% | RPMI-8226 leukemia -20.5% | OVCAR-8 ovarian 5.97% | OVCAR-4 ovarian 6.45% | SK-OV-3 ovarian -17.2% | HS 578T breast 5.42% | T-47D breast -17.3% | BT-549 breast -27.4% | MDA-MB-435 melanoma 0.936% | MCF7 breast 2.34% | HCT-116 colon -10.1% | HCC-2998 colon 1.54% | KM12 colon 4.34%

CCCC[C@H](NC(=O)[C@H]1CCCCN1C)C(=O)N(C)[C@H](C[C@@H](OC(C)=O)c1nc(C(=O)N[C@@H](Cc2ccccc2)C[C@H](C)C(=O)OCC)cs1)C(C)C
active: SR leukemia 4.92% | SK-OV-3 ovarian -6.08% | OVCAR-3 ovarian 3.86% | NCI/ADR-RES ovarian 4.37% | BT-549 breast -25.6% | MDA-MB-435 melanoma -6.84%
inactive: MOLT-4 leukemia 12.7% | RPMI-8226 leukemia 10.7% | OVCAR-8 ovarian 21% | OVCAR-5 ovarian 36.2% | OVCAR-4 ovarian 49.5% | IGROV1 ovarian 24.4% | HS 578T breast 12.1% | T-47D breast 38.6% | SW-620 colon 24.6% | HCC-2998 colon 14.5% | KM12 colon 13.1%

COC(=O)CC12CC(NC(=O)c3csc([C@@H](C[C@H](C(C)C)N(C)C(=O)[C@@H](NC(=O)[C@H]4CCCCN4C)C(C)C)OC(C)=O)n3)(C1)C2
active: OVCAR-3 ovarian -34.3% | NCI/ADR-RES ovarian -24.1% | BT-549 breast -19.8% | MDA-MB-435 melanoma -39.8% | HCT-116 colon 9.61%
inactive: MOLT-4 leukemia 16.5% | SR leukemia 20.1% | RPMI-8226 leukemia 24.4% | OVCAR-8 ovarian 30.5% | OVCAR-5 ovarian 42.9% | OVCAR-4 ovarian 56.1% | SK-OV-3 ovarian 18.4% | IGROV1 ovarian 26.3% | HS 578T breast 45% | T-47D breast 64.4% | SW-620 colon 29% | MCF7 breast 20.4% | KM12 colon 11.1%

Nc1ccc2c(c1)oc1ccccc12
inactive: MOLT-4 leukemia 85% | SR leukemia 91% | RPMI-8226 leukemia 79.3% | OVCAR-8 ovarian 107% | OVCAR-5 ovarian 98.3% | OVCAR-4 ovarian 103% | SK-OV-3 ovarian 115% | IGROV1 ovarian 110% | OVCAR-3 ovarian 103% | HS 578T breast 104% | NCI/ADR-RES ovarian 95.1% | T-47D breast 97% | BT-549 breast 97.9% | MDA-MB-435 melanoma 94.7% | MCF7 breast 83.2% | HCT-116 colon 99.8% | HCC-2998 colon 97.6% | KM12 colon 106%

CCCc1cc(O)c2c3c(c(=O)oc2c1)CN(C)CC3
inactive: MOLT-4 leukemia 27% | SR leukemia 15.8% | RPMI-8226 leukemia 28.4% | OVCAR-8 ovarian 32.3% | OVCAR-5 ovarian 55.9% | OVCAR-4 ovarian 56.3% | SK-OV-3 ovarian 26.8% | IGROV1 ovarian 32.7% | HS 578T breast 45.7% | T-47D breast 25.5% | BT-549 breast 39.2% | SW-620 colon 12.8% | MCF7 breast 19% | HCT-116 colon 20.8% | HCC-2998 colon 53.9% | KM12 colon 35.7%
active: OVCAR-3 ovarian -3.56% | MDA-MB-435 melanoma -57.8%

COC(=O)[C@H](Cc1c[nH]c2ccccc12)NC(=O)[C@@H](OC)[C@@H]1Cc2cc3cc(OC4CC(OC5CC(O)C(O)C(C)O5)C(O)C(C)O4)c(C)c(O)c3c(O)c2C(=O)[C@H]1OC1CC(OC2CC(OC3CC(C)(O)C(O)C(C)O3)C(O)C(C)O2)C(O)C(C)O1 (stereo partly drawn)
inactive: OVCAR-8 ovarian 11% | OVCAR-5 ovarian 15.3% | SK-OV-3 ovarian 18.2% | IGROV1 ovarian 23.4%
active: MOLT-4 leukemia 0.755% | SR leukemia 4.93% | RPMI-8226 leukemia -5.61% | OVCAR-4 ovarian 0.345% | OVCAR-3 ovarian 4.79% | HS 578T breast -13.6% | T-47D breast 8.07% | BT-549 breast -53.4% | MDA-MB-435 melanoma -71.9% | SW-620 colon 6.98% | MCF7 breast 5.98% | HCT-116 colon 3.71% | HCC-2998 colon -46.8% | KM12 colon 0.363%

COC(=O)[C@@H](C)C[C@H](Cc1ccccc1)NC(=O)c1csc([C@@H](C[C@H](C(C)C)N(C)C(=O)[C@H](C)NC(=O)[C@H]2CCCCN2C)OC(C)=O)n1
active: OVCAR-3 ovarian -0.67% | HS 578T breast 6.45% | MDA-MB-435 melanoma -33%
inactive: MOLT-4 leukemia 33.2% | SR leukemia 15.8% | RPMI-8226 leukemia 15.7% | OVCAR-8 ovarian 26.4% | OVCAR-5 ovarian 63.7% | OVCAR-4 ovarian 60.3% | SK-OV-3 ovarian 47.2% | IGROV1 ovarian 47% | NCI/ADR-RES ovarian 87.6% | T-47D breast 41.9% | BT-549 breast 47.6% | SW-620 colon 18.4% | HCC-2998 colon 33.8% | KM12 colon 22.4%

Nc1ccc(Cl)cc1
inactive: MOLT-4 leukemia 94.3% | SR leukemia 102% | RPMI-8226 leukemia 98.9% | OVCAR-8 ovarian 97.4% | OVCAR-5 ovarian 100% | OVCAR-4 ovarian 106% | SK-OV-3 ovarian 92% | IGROV1 ovarian 105% | OVCAR-3 ovarian 112% | HS 578T breast 98.9% | NCI/ADR-RES ovarian 99.5% | T-47D breast 94.6% | MDA-MB-435 melanoma 105% | SW-620 colon 103% | MCF7 breast 98.2% | HCT-116 colon 95.9% | HCC-2998 colon 106% | KM12 colon 102%

COc1ccc2c(c1)c(-c1nc(-c3cn(C)c4ncccc34)cs1)cn2CCCCN1CCCCC1
inactive: SK-OV-3 ovarian 38.5% | HS 578T breast 58.3% | T-47D breast 61% | BT-549 breast 85.1%
active: MOLT-4 leukemia -65% | SR leukemia -54.3% | RPMI-8226 leukemia -42% | OVCAR-8 ovarian -65.2% | OVCAR-5 ovarian -69.2% | OVCAR-4 ovarian -6.02% | IGROV1 ovarian -62.5% | OVCAR-3 ovarian -78.4% | NCI/ADR-RES ovarian 5.12% | MDA-MB-435 melanoma -88.9% | SW-620 colon -64.3% | MCF7 breast -76.5% | HCT-116 colon -93% | KM12 colon -68.7%

COC(=O)[C@@H](C)C[C@H](Cc1ccccc1)NC(=O)c1nc([C@@H](C[C@H](C(C)C)N(C)C(=O)[C@@H](NC(=O)[C@H]2CCCN2C)C(C)C)OC(C)=O)sc1C
inactive: MOLT-4 leukemia 15.3% | RPMI-8226 leukemia 20.6% | OVCAR-8 ovarian 14.5% | OVCAR-5 ovarian 30.7% | OVCAR-4 ovarian 49.9% | IGROV1 ovarian 27.4% | HS 578T breast 18.8% | T-47D breast 43.2% | SW-620 colon 20.1% | HCC-2998 colon 13.5% | KM12 colon 11.9%
active: SR leukemia 5.28% | SK-OV-3 ovarian 1.93% | OVCAR-3 ovarian -9.82% | NCI/ADR-RES ovarian 4.35% | BT-549 breast -12.7% | MDA-MB-435 melanoma -18.4%

CC(=O)O[C@H](C[C@H](C(C)C)N(C)C(=O)[C@@H](NC(=O)[C@H]1CCCCN1C)C(C)C)c1nc(C(=O)N[C@@H](Cc2ccccc2)C[C@H](C)C(=O)O)c(C)s1
active: SR leukemia 7.46% | SK-OV-3 ovarian 6.87% | NCI/ADR-RES ovarian 1.59% | BT-549 breast -8.43% | MDA-MB-435 melanoma -27%
inactive: MOLT-4 leukemia 20.7% | RPMI-8226 leukemia 25.1% | OVCAR-8 ovarian 20.1% | OVCAR-5 ovarian 31% | OVCAR-4 ovarian 50.6% | IGROV1 ovarian 31.1% | OVCAR-3 ovarian 12.5% | HS 578T breast 21.1% | T-47D breast 45.7% | SW-620 colon 25.5% | HCC-2998 colon 14% | KM12 colon 15.6%

CC[C@H](C)[C@H](NC(=O)C12CC(NC(C)=O)(C1)C2)C(=O)N(C)[C@H](C[C@@H](OC(C)=O)c1nc(C(=O)N[C@@H](Cc2ccccc2)C[C@H](C)C(=O)OC)cs1)C(C)C
inactive: MOLT-4 leukemia 21.4% | SR leukemia 20.8% | OVCAR-8 ovarian 17.2% | OVCAR-5 ovarian 44% | OVCAR-4 ovarian 43.3% | SK-OV-3 ovarian 27% | IGROV1 ovarian 35.4% | HS 578T breast 15.8% | NCI/ADR-RES ovarian 80.5% | T-47D breast 50.1% | SW-620 colon 23.7% | MCF7 breast 15.7% | KM12 colon 12.5%
active: RPMI-8226 leukemia 6.56% | OVCAR-3 ovarian -42.3% | BT-549 breast 4.76% | MDA-MB-435 melanoma -59% | HCT-116 colon 3.73%

CCOC(=O)CCN(C)C1=Nc2ccc(Cl)cc2C(c2ccccc2)=[N+]([O-])C1
inactive: MOLT-4 leukemia 94.1% | SR leukemia 85.8% | RPMI-8226 leukemia 106% | OVCAR-8 ovarian 101% | OVCAR-5 ovarian 109% | OVCAR-4 ovarian 99.4% | SK-OV-3 ovarian 106% | IGROV1 ovarian 107% | OVCAR-3 ovarian 110% | HS 578T breast 96% | T-47D breast 101% | BT-549 breast 88.9% | MDA-MB-435 melanoma 115% | SW-620 colon 104% | MCF7 breast 97.1% | HCT-116 colon 112% | HCC-2998 colon 102% | KM12 colon 104%

COC(=O)[C@@H](C)C[C@H](Cc1ccccc1)NC(=O)c1nc([C@@H](C[C@H](C(C)C)N(C)C(=O)[C@@H](NC(=O)[C@H]2CCCCN2C)C(C)C)OC(C)=O)sc1C
inactive: MOLT-4 leukemia 11.1% | RPMI-8226 leukemia 18.2% | OVCAR-8 ovarian 15% | OVCAR-5 ovarian 41.4% | OVCAR-4 ovarian 50.6% | SK-OV-3 ovarian 29.9% | IGROV1 ovarian 22.7% | HS 578T breast 13.7% | T-47D breast 66.1% | SW-620 colon 20.1% | MCF7 breast 12.3% | HCC-2998 colon 13.8%
active: SR leukemia 4.24% | OVCAR-3 ovarian -37.8% | BT-549 breast -23.4% | MDA-MB-435 melanoma -31.5% | HCT-116 colon 2.54% | KM12 colon 8.06%
